What all share (assay): protein-binding microarray (PBM); PBM: ~300 nM protein, 6 mM HEPES pH 7.8, 80 mM KCl, 0.5 mM EDTA, 0.5 mM EGTA, 6% glycerol, 35 ng/ul poly-dIdC, 1% milk, 1 h, room temperature; Ap Aiptasia and Nv Nematostella (sea anemones) / Co Capsaspora / Aq Amphimedon (sponge) / Dm Drosophila / Hu human; RHD is the Rel homology domain; high values mean tight binding
Common to all, as to details: dsDNA, one strand shown

Test [1] addresses T1, GST-Ap-NF-kB RHD (Exaiptasia pallida (Aiptasia), UniProt A0A913YAJ5 2-422).
T1 sequence: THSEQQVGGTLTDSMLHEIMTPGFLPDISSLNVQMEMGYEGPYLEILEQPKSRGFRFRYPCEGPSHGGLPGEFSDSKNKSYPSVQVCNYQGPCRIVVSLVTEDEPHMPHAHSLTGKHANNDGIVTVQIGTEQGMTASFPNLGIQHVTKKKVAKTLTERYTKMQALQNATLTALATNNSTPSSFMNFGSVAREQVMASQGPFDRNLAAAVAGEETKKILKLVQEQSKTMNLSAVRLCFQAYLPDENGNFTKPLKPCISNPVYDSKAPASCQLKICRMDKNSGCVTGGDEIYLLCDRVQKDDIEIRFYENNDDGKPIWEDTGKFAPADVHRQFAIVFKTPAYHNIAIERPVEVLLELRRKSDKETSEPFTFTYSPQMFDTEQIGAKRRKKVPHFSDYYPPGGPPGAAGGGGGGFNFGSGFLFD

Test [2] deals with T2, GST-Nv-NF-kB (Cys allele) (Nematostella vectensis, UniProt E5G601 2-411).
T2 sequence: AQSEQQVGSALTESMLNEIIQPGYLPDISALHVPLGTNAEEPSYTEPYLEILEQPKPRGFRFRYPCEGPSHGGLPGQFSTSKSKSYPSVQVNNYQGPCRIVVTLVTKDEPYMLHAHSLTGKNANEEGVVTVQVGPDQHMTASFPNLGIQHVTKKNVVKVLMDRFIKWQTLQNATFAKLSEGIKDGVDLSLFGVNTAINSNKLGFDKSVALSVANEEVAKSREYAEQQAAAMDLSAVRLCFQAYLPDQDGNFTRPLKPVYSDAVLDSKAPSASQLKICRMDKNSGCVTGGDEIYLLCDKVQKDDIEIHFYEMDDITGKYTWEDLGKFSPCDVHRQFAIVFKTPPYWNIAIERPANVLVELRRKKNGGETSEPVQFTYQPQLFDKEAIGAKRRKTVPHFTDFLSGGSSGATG

Test [3] concerns the target T3, GST-Co-NF-kB (Capsaspora owczarzaki, UniProt F1ARL5 200-546).
T3 sequence: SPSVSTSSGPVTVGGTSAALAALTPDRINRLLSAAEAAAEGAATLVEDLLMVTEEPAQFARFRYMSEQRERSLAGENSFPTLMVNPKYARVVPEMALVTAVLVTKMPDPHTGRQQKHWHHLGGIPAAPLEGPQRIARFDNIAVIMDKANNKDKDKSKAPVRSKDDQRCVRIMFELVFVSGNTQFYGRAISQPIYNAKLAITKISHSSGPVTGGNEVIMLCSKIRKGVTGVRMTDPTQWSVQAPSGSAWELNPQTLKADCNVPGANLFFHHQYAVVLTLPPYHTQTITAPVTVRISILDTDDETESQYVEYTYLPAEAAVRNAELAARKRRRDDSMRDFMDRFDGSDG

The target in test [4] is T4, GST-Dm-Relish (Drosophila melanogaster, UniProt Q94527 99-473).
T4 sequence: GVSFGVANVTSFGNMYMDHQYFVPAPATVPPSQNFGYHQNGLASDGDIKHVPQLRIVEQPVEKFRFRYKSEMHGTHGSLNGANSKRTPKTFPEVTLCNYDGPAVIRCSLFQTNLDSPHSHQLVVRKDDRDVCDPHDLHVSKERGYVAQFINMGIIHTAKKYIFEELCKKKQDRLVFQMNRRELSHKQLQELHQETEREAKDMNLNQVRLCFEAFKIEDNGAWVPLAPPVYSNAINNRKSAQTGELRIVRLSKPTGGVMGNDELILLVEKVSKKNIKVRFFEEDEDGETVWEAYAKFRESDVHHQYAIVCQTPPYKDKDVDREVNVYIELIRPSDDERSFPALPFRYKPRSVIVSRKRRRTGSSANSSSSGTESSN

Test [5] concerns the target T5, GST-Aq-NF-kB (Amphimedon queenslandica, UniProt A9Y5G7 2-389).
T5 sequence: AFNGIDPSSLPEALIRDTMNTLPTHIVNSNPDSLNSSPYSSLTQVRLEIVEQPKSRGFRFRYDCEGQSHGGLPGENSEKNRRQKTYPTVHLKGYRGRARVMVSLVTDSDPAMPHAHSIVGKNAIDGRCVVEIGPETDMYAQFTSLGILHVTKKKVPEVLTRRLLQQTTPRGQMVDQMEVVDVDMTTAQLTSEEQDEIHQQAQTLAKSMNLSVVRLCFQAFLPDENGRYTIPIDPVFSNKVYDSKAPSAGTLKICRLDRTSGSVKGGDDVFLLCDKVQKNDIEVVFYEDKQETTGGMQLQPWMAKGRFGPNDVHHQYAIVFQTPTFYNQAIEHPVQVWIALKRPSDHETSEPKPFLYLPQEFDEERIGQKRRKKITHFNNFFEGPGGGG

Test [6] concerns the target GST-Hu-p50 (Homo sapiens, UniProt P19838 7-356).

GST-Hu-p50, sequence (P19838 7-356): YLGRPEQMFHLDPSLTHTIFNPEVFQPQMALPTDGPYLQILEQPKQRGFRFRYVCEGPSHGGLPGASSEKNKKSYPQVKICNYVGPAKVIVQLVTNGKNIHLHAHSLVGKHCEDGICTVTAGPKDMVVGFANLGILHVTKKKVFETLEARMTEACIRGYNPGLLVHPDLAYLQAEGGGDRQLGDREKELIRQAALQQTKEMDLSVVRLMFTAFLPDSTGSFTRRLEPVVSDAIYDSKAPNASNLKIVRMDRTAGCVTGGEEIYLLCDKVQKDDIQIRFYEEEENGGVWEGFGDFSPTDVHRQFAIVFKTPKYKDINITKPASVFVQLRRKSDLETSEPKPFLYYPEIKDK

For the sequence “CCGATTAACATCAAAATTCCCTGTGATGTTAATCGGGTCTTGATTCGCTTGACGCTGCTG”, the binding signal in test [1] was 4.81 z-score; in test [2], 6.86 z-score; in test [3], 4.2 z-score; in test [4], 5.96 z-score; in test [5], 6.37 z-score; in test [6] it was 5.07 z-score.
As for “CCGATTAACATCAAACATCCCCCTGATGTTAATCGGGTCTTGATTCGCTTGACGCTGCTG”, the binding signal came out at 6.59 z-score in test [1]; 6.38 z-score in test [2]; 5.97 z-score in test [3]; 6.53 z-score in test [4]; 6.6 z-score in test [5]; 5.44 z-score in test [6].
For the sequence “CCGATTAACATCAAAAACCACCCTGATGTTAATCGGGTCTTGATTCGCTTGACGCTGCTG”, the binding signal in test [1] amounted to 4.27 z-score; in test [2] it was 3.46 z-score; in test [3] it was 2.76 z-score; in test [4], 7.76 z-score; in test [5], 4.53 z-score; in test [6], 5.64 z-score.
“CCGATTAACATCAGGGGATATAATGATGTTAATCGGGTCTTGATTCGCTTGACGCTGCTG”: the binding signal is 5.05 z-score in test [1]; 4.66 z-score in test [2]; 4.01 z-score in test [3]; 3.82 z-score in test [4]; 3.39 z-score in test [5]; 4.28 z-score in test [6].
Consider “CCGATTAACATCAAAATTCCCGTTGATGTTAATCGGGTCTTGATTCGCTTGACGCTGCTG”, for which the binding signal stood at 3.98 z-score in test [1]; 6.87 z-score in test [2]; 4.03 z-score in test [3]; 5.57 z-score in test [4]; 6.15 z-score in test [5]; 5.26 z-score in test [6].
In the case of “CCGATTAACATCAGGATGTCCCCTGATGTTAATCGGGTCTTGATTCGCTTGACGCTGCTG”, the binding signal was found to be 6.09 z-score in test [1]; 4.93 z-score in test [2]; 2.61 z-score in test [3]; 5.89 z-score in test [4]; 5.87 z-score in test [5]; 4.51 z-score in test [6].
With “CCGATTAACATCAAAATTCCCGATGATGTTAATCGGGTCTTGATTCGCTTGACGCTGCTG”, the binding signal came to 4.37 z-score in test [1]; 6.05 z-score in test [2]; 4.55 z-score in test [3]; 5.06 z-score in test [4]; 4.93 z-score in test [5]; 4.38 z-score in test [6].
“CCGATTAACATCAGAGATCCCCCTGATGTTAATCGGGTCTTGATTCGCTTGACGCTGCTG”: the binding signal in test [1] came to 7.26 z-score; in test [2], 6.17 z-score; in test [3], 4.52 z-score; in test [4], 6.84 z-score; in test [5], 5.8 z-score; in test [6], 6.13 z-score.
As to “CCGATTAACATCAAATACCCCCCTGATGTTAATCGGGTCTTGATTCGCTTGACGCTGCTG”, the binding signal in test [1] amounted to 7.87 z-score; in test [2], 5.54 z-score; in test [3], 6.37 z-score; in test [4], 6.76 z-score; in test [5] it was 6.24 z-score; in test [6] it was 5.42 z-score.
Take “CCGATTAACATCAAAGCACCCCCTGATGTTAATCGGGTCTTGATTCGCTTGACGCTGCTG”: the binding signal in test [1] was 4.9 z-score; in test [2], 3.86 z-score; in test [3], 3.63 z-score; in test [4], 3.26 z-score; in test [5], 4.36 z-score; in test [6] it was 4.35 z-score.
As for “CCGATTAACATCAGAAATGCCCCTGATGTTAATCGGGTCTTGATTCGCTTGACGCTGCTG”, the binding signal came out at 4.03 z-score in test [1]; 5.61 z-score in test [2]; 1.98 z-score in test [3]; 4.09 z-score in test [4]; 5.32 z-score in test [5]; 5.55 z-score in test [6].
For “CCGATTAACATCAGAAACTTCCCTGATGTTAATCGGGTCTTGATTCGCTTGACGCTGCTG”, the binding signal was determined as 4.46 z-score in test [1]; 5.22 z-score in test [2]; 2.41 z-score in test [3]; 4.16 z-score in test [4]; 5.51 z-score in test [5]; 4.25 z-score in test [6].
In the case of “CCGATTAACATCACACTCCCCCCTGATGTTAATCGGGTCTTGATTCGCTTGACGCTGCTG”, the binding signal came out at 5.44 z-score in test [1]; 4.08 z-score in test [2]; 6.07 z-score in test [3]; 3.37 z-score in test [4]; 3.93 z-score in test [5]; 5.38 z-score in test [6].
